Sfp inh: inhibitors of Bacillus subtilis Sfp phosphopantetheinyl transferase; AID 1490; Q9F4F7; Biochemical Sfp PPTase activity, qHTS; 310,000 compounds, 3.5% hits; Potency, µM, inactives show largest response in the series, negative = inhibition, actives largely listed as inhibitors;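 also: the enzyme is Sfp with the accession as filed and its product quenches rhodamine fluorescence; 0% = enzyme reaction without inhibitor and -100% = no enzyme wells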
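Sfp 15 nM + cpd, 15 min RT; start w/ rhodamine-CoA 5 uM, BHQ-2-YbbR 12.5 uM (final); 50 mM Hepes pH 7.6, 10 mM MgCl2, 0.01% NP-40, 0.01% BSA; read 525/598 nm at 0 and 30 min.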
HP1b chromo inh: inhibitors of HP1-beta chromodomain binding to methylated histone tails; Potency, µM (top dose mostly 114 µM), for the others: at the highest dose activity change, negative = inhibition, actives largely listed as inhibitors; 390,000 compounds, 0.56% hits; AID 540317; P83916; AlphaScreen HP1-beta / biotin-H3K9me3 peptide binding; also: nearly all actives have a fitted effect of over 70% in size
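HP1-beta protein (50 nM final) preincubated 30 min at room temperature with biotinylated H3(1-18)K9me3 peptide (50 nM) in PBS pH 7.4, 0.01% Tween-20, then compound added for 30 min. AlphaScreen streptavidin donor/nickel chelate acceptor beads (10 ug/mL final), 30 min dark, luminescence read.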
PLK1 PBD inh: PLK1 (human) polo-box domain binding inhibition. P53350. Plk1 PBD binding of FITC phosphopeptide, fluorescence polarization. Potency, µM, for the others: max response, negative = inhibition, most hits filed as inhibitors. 360,000 compounds, 2.8% hits; also: series mostly up to about 57 µM; % is scaled to controls: 0 for no effect and ±100 for the full control effect; nearly all actives have a fitted effect of over 65% in size
G9a inh: inhibitors of human histone lysine methyltransferase G9a; Q96KQ7; G9a H3K9 monomethylation, AlphaScreen, 2 h; Potency, µM (titrated, usually from 102 µM), without a hit: at the top dose activity, negative = inhibition, most hits filed as inhibitors; 350,000 compounds, 8.8% hits; AID 504332; also: % is scaled to controls: 0 for no effect and ±100 for the full control effect; nearly all actives have a fitted effect of over 75% in size
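G9a (20 nM) was preincubated 15 min with compound, then reacted 2 h at room temperature with 500 nM biotin-H3K9 peptide and 20 µM SAM. Monomethyl-H3K9 detected by AlphaScreen using anti-H3K9me1 antibody.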
BAZ2B block: BAZ2B (human) inhibition; Q9UIF8; AlphaScreen BAZ2B-H3K14Ac peptide displacement; Potency, µM (doses to about 114 µM), for inactives: at the highest dose activity change, negative = inhibition, most hits filed as inhibitors; 360,000 compounds, 4.4% hits; AID 504333; also: % is scaled to controls: 0 for no effect and ±100 for the full control effect; nearly all actives have a fitted effect of over 60% in size
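Complex of BAZ2B and biotin-H3K14Ac (50 nM apiece) forms over 30 min at RT, then faces library compounds up to 110 uM for another 30 min; AlphaScreen beads added, 20 min dark incubation, luminescence read.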
JMJD2A Tudor: blocks the human JMJD2A Tudor domain | O75164 | AlphaScreen JMJD2A-Tudor / H3K4me3 peptide binding | Potency, µM (highest dose often 114 µM), without a hit: at the top dose activity change, negative = inhibition, most hits filed as inhibitors | 390,000 compounds, 4.4% hits | AID 504339; also: % is scaled to controls: 0 for no effect and ±100 for the full control effect; nearly all actives have a fitted effect of over 50% in size
Numbers without * were called inactive; [ ] = dose if it differs, or a comment. Shown are actives, neighbours in structure and some others; about 12% of the full set was active somewhere. Calls follow the shape of the dose curve; as a rule, active = well fitted curve in the direction sought with a large enough effect; inconclusive = small, poorly fitted or top-dose-only effect, or another doubt; inactive = no such curve, though single readings can be large; an effect the other way counts as inactive or inconclusive. Potency is read from the fitted curve at half-maximal effect.

For CCCCNC(=O)CNC(=S)N(Cc1ccc(C)cc1)Cc1ccco1 the results were Sfp inh 56.2µM*, HP1b chromo inh -16.0%, PLK1 PBD inh -10.3%, G9a inh 28.2µM*, BAZ2B block -37.2% and JMJD2A Tudor -33.3%.
Screening CC(C)c1cc(=O)[nH]c(N2CCN(Cc3ccc4c(c3)OCO4)CC2)n1 returned Sfp inh 16.1%, HP1b chromo inh 10.1%, PLK1 PBD inh -3.0%, G9a inh -1.8%[0.501 µM], BAZ2B block -17.2% and JMJD2A Tudor -14.6%.
Screening O=C(O)CCC/C=C\CC1C2CCC(O2)C1CNNC(=O)Nc1ccccc1 (stereo not drawn) returned Sfp inh 31.5% and G9a inh 21.1%[59 µM].
Screening CCOc1ccc(NC(=O)c2sc3nc4c(c(-c5ccc(OC)cc5)c3c2N)C(=O)CC(C)(C)C4)cc1 returned HP1b chromo inh 19.4%, G9a inh -5.8%[59 µM], BAZ2B block -10.0% and JMJD2A Tudor -19.4%.
`CCc1ccc(N2C(=O)Cc3c2nc(N)c(C#N)c3N)cc1` gave Sfp inh 3.7%, HP1b chromo inh 10.6%, PLK1 PBD inh -5.9%, G9a inh 15.3%[12.7 µM], BAZ2B block -30.1% and JMJD2A Tudor -23.4%.
For CCCC[C@H](NC(C)=O)C(=O)N[C@H]1CC(=O)NCCCC[C@@H](C(N)=O)NC(=O)[C@H](Cc2c[nH]c3ccccc23)NC(=O)[C@H](CCCN=C(N)N)NC(=O)[C@@H](Cc2ccccc2)NC(=O)[C@H](Cc2cnc[nH]2)NC1=O the results were Sfp inh 4.6%.
O=C(NCc1ccccc1)[C@@H]1C[C@H]1[C@@H](NP(=O)(c1ccccc1)c1ccccc1)c1ccccc1 was read as Sfp inh 1.8%, HP1b chromo inh 15.8%, PLK1 PBD inh -22.0%, G9a inh 1.5%, BAZ2B block -25.0% and JMJD2A Tudor -15.3%.
Screening Cc1ccccc1OCC(=O)Nc1ccc2nc(SCc3ccccc3)sc2c1 returned HP1b chromo inh 65.6%, G9a inh 3.2%[59 µM], BAZ2B block -2.7% and JMJD2A Tudor 7.6%.
CCCCC[n+]1ccn(-c2nc3ccccc3nc2[N-]S(=O)(=O)c2ccccc2)c1 was read as Sfp inh 35.5µM*, HP1b chromo inh 15.8%, PLK1 PBD inh -10.4%, G9a inh -33.6%, BAZ2B block 20µM* and JMJD2A Tudor -3.2%.
CC(=O)Nc1ccc(S(=O)(=O)N2CCCN(S(=O)(=O)c3ccc4c(c3)OCCO4)CC2)cc1 was read as JMJD2A Tudor -14.3%.
Screening O=C(Nn1c(COc2ccccc2)nc2ccccc2c1=O)C(Cl)(Cl)Cl returned Sfp inh 10.8%, HP1b chromo inh -1.0%, PLK1 PBD inh -28.7%, G9a inh 50.1µM*, BAZ2B block 0.3% and JMJD2A Tudor -12.1%.
For O=C(CSc1ncccn1)NCC1CCCO1 (stereo not drawn) the results were HP1b chromo inh 53.7%, PLK1 PBD inh -8.3% and JMJD2A Tudor 0.7%.
Screening Clc1ccc(CNc2ccccc2NCc2ccc(Cl)nc2)cn1 returned Sfp inh -2.5%, HP1b chromo inh 1.4%, PLK1 PBD inh -15.8%, G9a inh 3.16µM*, BAZ2B block inconclusive and JMJD2A Tudor inconclusive.
`Cc1cccc(-n2nc(C)c3c2NC2=C(C(=O)CCC2)C3c2ccccn2)c1` (stereo not drawn) gave Sfp inh 1.9%, HP1b chromo inh 5.4%, PLK1 PBD inh -5.3%, G9a inh 35.5µM*, BAZ2B block -26.8% and JMJD2A Tudor inconclusive.
Screening Cc1ccc(-n2nc(C)c(Sc3ccccc3[N+](=O)[O-])c2N)cc1 returned Sfp inh -19.8%, HP1b chromo inh inconclusive, PLK1 PBD inh 2.38µM*, G9a inh 10µM*, BAZ2B block 35.5µM* and JMJD2A Tudor inconclusive.
Screening Cc1ccc(NC(=O)c2ccccc2)s1 returned Sfp inh -29.7%, HP1b chromo inh 22.6%, PLK1 PBD inh -7.8%, G9a inh 25.1µM*, BAZ2B block -3.4% and JMJD2A Tudor 14.3%.

Compound activity deposited in PubChem BioAssay by National Center for Advancing Translational Sciences (NCATS).
